Inconclusive results are not listed. Active and inactive are the calls of the source. Unless noted, calls follow the shape of the dose curve; as a rule, active = well fitted curve in the direction sought with a large enough effect; inconclusive = small, poorly fitted or top-dose-only effect, or another doubt; inactive = no such curve, though single readings can be large; an effect the other way counts as inactive or inconclusive.
How the values were obtained:
[1] = J3T Cancer Cell Toxicity qHTS against the NCATS CANVASS Library (AID 1347371)
Outline: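 Cytotoxicity read as CellTiterGlo ATP luminescence after 72 h incubation (37C, 5% CO2) of J3T canine glioma cells (500/well) with an 11-point compound series.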

[2] = target: Nuclear receptor subfamily 1 group I member 3 (Homo sapiens) (UniProt Q14994); assay: qHTS for Constitutive Androstane Receptor (CAR) Antagonist screened against the NCATS CANVASS Library (AID 1347372)
Sequence of Nuclear receptor subfamily 1 group I member 3 (Homo sapiens) (Q14994 whole entry, looked up): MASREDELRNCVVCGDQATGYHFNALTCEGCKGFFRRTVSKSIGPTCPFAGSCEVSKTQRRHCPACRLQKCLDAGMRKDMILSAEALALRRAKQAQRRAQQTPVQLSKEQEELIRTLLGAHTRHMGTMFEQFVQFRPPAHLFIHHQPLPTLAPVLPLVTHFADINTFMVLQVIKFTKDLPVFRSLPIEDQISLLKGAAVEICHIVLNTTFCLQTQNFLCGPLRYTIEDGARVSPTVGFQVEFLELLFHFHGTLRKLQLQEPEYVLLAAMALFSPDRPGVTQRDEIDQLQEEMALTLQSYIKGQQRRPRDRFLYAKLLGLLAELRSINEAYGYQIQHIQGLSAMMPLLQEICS
Outline: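 Luminescence readout (ONE-Glo, 30 min RT) of CYP2B6-2.2kb reporter in HepG2-hCAR cells after 24hr, 37C treatment with compound against 50 nM CITCO; CellTiter-Fluor viability read beforehand.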

[3] = target: Nuclear receptor subfamily 1 group I member 3 (Homo sapiens) (UniProt Q14994); assay: qHTS for Constitutive Androstane Receptor (CAR) Agonist screened against the NCATS CANVASS Library (AID 1347373)
Outline: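 Agonist mode with 1.5uM PK11195 present: compounds for 24hr on HepG2-hCAR-CYP2B6 cells. CellTiter-Fluor fluorescence (ex 405, em 540 nm) gives viability; ONE-Glo luminescence reports CAR activation.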

[4] = qHTS for Hypoxia signaling pathway (HIF-1) antagonists against the NCATS CANVASS Library (AID 1347374)
Outline: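 Antagonism scored as loss of CoCl2-driven (60 uM stock added) HRE beta-lactamase signal, read by CCF4 FRET at 460/530 nm. Compounds were tested in an 11-point series on ME-180 reporter cells for 17 hrs at 37C, with parallel CellTiter-Glo cytotoxicity.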

[5] = qHTS for Hypoxia signaling pathway (HIF-1) agonists against the NCATS CANVASS Library (AID 1347375)
Outline: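 Beta-lactamase reporter under HRE control in ME-180 cells; compounds (11-point qHTS series) added after 5 hrs plating, then 17 hrs at 37C. FRET substrate read after 2 hr; same-well CellTiter-Glo luminescence gave viability and normalization.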

[6] = 10-beta competent E. coli microbial cell viability qHTS against the NCATS CANVASS Library (AID 1347376)
Outline: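 Read-out: BacTiter-Glo ATP luminescence, taken 20 min after reagent addition. Beforehand, 10-beta competent E. coli at 0.2 OD had been incubated overnight at 37C with compounds at 11 concentrations.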

[7] = DH5-alpha competent E. coli microbial cell viability qHTS against the NCATS CANVASS Library (AID 1347377); conditions: outcome: at 46.1 µM (top of the series)
Outline: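 Bacterial viability as ATP-dependent luminescence (BacTiter-Glo), read after overnight 37 °C exposure of DH5-alpha competent E. coli to compounds in 11-point titration.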

[8] = qHTS for Inflammasome Signaling Inhibitors: IL-1-beta AlphaLISA screen against the NCATS CANVASS Library (AID 1347379)
Outline: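 Secreted IL-1B from human THP-1 cells quantified by AlphaLISA 16 hr after compound addition (final up to 57.5 uM). A 1 hr compound pretreatment preceded inflammasome activation with 250 ng/mL LPS plus 1.25 mM ATP (final).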

[9] = qHTS for Antimalaria activity screened against the NCATS CANVASS Library (AID 1347380)
Outline: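 SYBR Green fluorescence at 485/535 nm was read 18 hr after lysis. This followed a 72 hr incubation at 37C in 5% O2, 5% CO2 of Dd2-infected erythrocytes (0.3% parasitemia, 2.5% final hematocrit) with compounds titrated over 11 concentrations.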

[10] = Inflammasome Signaling qHTS Counterscreen: IL-1-beta AlphaLISA counterscreen against the NCATS CANVASS Library (AID 1347381)
Outline: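 Purified IL-1-beta (4 pg/well) + compound, 11-pt conc. series; acceptor beads 6 ug/mL + biotin-Ab 0.6 nM final, 1 h RT; SA-donor 24 ug/ml final, 30 min dark RT; read ex 680/em 615.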

[11] = qHTS for Activators of p53 Stress Response Pathway screened against the NCATS CANVASS Library (AID 1347388)
Outline: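 p53RE-bla HCT-116 cells (4000/well) were pre-incubated for 5 h, then treated with compound (11 points) for 16 h at 37C. After 2 h with CCF4, the 460/530 nm ratio gave reporter activation; CellTiter-Glo measured viability.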

[12] = qHTS assay for small molecule disruptors of mitochondrial membrane potential screened against the NCATS CANVASS Library (AID 1347389)
Outline: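 Mitochondrial membrane potential in HepG2: 1 h compound treatment (11-point concentration series), 30 min m-MPI dye at 37C, then dual fluorescence of J-aggregates (ex 540/em 590) and monomers (ex 490/em 535); lower red/green ratio indicates depolarization.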

[13] = Secretion counterscreen for inhibitors of the SERCaMP assay screened against the NCATS CANVASS Library (AID 1347390)
Outline: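 Counterscreen identifying compounds that disrupt secretion, using SH-SY5Y cells with a constitutively secreted Gaussia luciferase reporter. A 20 h compound exposure (top 77 uM) precedes luminescent detection with coelenterazine.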

[14] = qHTS for activators of dead-cell proteases activity screened against the NCATS CANVASS Library (AID 1347392)
Outline: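 HepG2, 2000 cells/well, 18 h attach; cpd 11-pt, 5 h 37C 5% CO2; CytoTox-Glo (AAF-aminoluciferin) 15 min RT; luminescence read.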

[15] = qHTS for inhibitors of Wild type Zika virus screened against the NCATS CANVASS Library (AID 1347396)
Outline: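 Vero 766 cells, 1000/well, o/n attach; cpds pin-transferred (11-pt qHTS); WT Zika added; 72 h, 37C, 5% CO2; CellTiter Glo lumi. Uninfected + vehicle = 100% inhibition.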

[16] = Viability qHTS for inhibitors of the SERCaMP assay screened against the NCATS CANVASS Library (AID 1347400)
Outline: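 CellTiter-Glo luminescence measured cytotoxicity after 48 h at 37C of compound treatment (11-point series). Cells were SH-SY5Y-GLuc SERCaMP MJH297 derivatives, seeded at 1000 per well 4 h beforehand.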

[17] = Redox Reaction Profiling qHTS: Assay Interference Panel against the NCATS CANVASS Library (AID 1347401)
Outline: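 Fluorescence read-out (525 nm excitation, 598 nm emission) at time zero and after 15 min in the dark tracked resorufin formation. Mix: 5 uM resazurin, 200 uM DTT, HEPES pH 7.3 buffer with NaCl.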

[18] = qHTS for inhibitors of Rabies Virus screened against the NCATS CANVASS Library (AID 1347402; calls by dose curve)
[19] = Confirmatory qHTS for VERO E6 Cytotoxicity Assay: Counterscreen for SARS-CoV-2 CPE Assay (AID 1508605; calls by dose curve)
[20] = qHTS assay to identify inhibitors of the type 1 interferon - major histocompatibility complex class I in skeletal muscle: Counter screen cell viability and HiBit confirmation (AID 1347412); conditions: iHSKM muscle cells + IFN-b, HiBiT or CellTiter-Glo, 24 h; Potency: HiBiT; Viability, at 45.9 µM (top of the series)
Outline: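 Myoblasts (C25cl48, HLA-B HiBiT) seeded in medium without dexamethasone, IFN-b 4 ng/ml added except unstimulated columns; 1 hr later compounds pinned (12-pt 1:3, top 46 uM final). Incubated 24 hrs, lysed 10 min, luminescence measured.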

Measured: Potency

CN1C(=O)[C@]23CC4C(C)(C)[C@@]5(C[C@@]41CN2CC[C@@]3(C)O)C(=O)Nc1c5ccc2c1OC=CC(C)(C)O2 (stereo not given in full)
not listed: [19] | [20]
inactive: all other assays above

C/C=C1/CN2CC[C@]34C(=Nc5ccccc53)[C@@H]2C[C@@H]1[C@H]4C(=O)OC
not listed: [19] | [20]
inactive: all other assays above

COc1ccc(CCNCc2ccc(OC)c3ccccc23)cc1
inactive: [19]

CN1CN(c2ccccc2)C2(CCN(CCCC(=O)c3ccc(F)cc3)CC2)C1=O
inactive: [19]

C[C@H](Nc1ncnc2nc[nH]c12)c1nc2ccc(F)cc2c(=O)n1-c1ccccc1
inactive: [20]

Cc1sc2c(c1C)C(c1ccc(Cl)cc1)=N[C@@H](CC(=O)Nc1ccc(O)cc1)c1nnc(C)n1-2
inactive: [20]

— PubChem BioAssay (NCATS)
